# Only some compounds are listed: those with a hit (about 4.2% of all), similar ones and a draw of the others.
# Sfp inh – inhibitors of Bacillus subtilis Sfp phosphopantetheinyl transferase | Biochemical Sfp PPTase activity, qHTS | Potency, µM, for inactives: largest response in the series, negative = inhibition, most hits filed as inhibitors | Q9F4F7 | 310,000 compounds, 3.5% hits;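 also: the enzyme is Sfp with the accession as filed and its product quenches rhodamine fluorescence; 0% = enzyme reaction without inhibitor and -100% = no enzyme wells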
#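 Fluorescence-quenching assay: 15 nM Sfp-PPTase preincubated 15 min at room temperature with compound, then 5 uM rhodamine-CoA and 12.5 uM BHQ-2-labelled YbbR peptide added. Fluorescence (ex 525/em 598 nm) read at start and after 30 min; difference gives rate.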
# PLK1 PBD block – inhibitors of human PLK1 polo-box domain binding; Potency, µM, without a hit: max response, negative = inhibition, actives largely listed as inhibitors; Plk1 PBD binding of FITC phosphopeptide, fluorescence polarization; P53350; 360,000 compounds, 2.8% hits; also: series mostly up to about 57 µM; nearly all actives have a fitted effect of over 65% in size
# 12-LOX inh – blocks human arachidonate 12S-lipoxygenase; P18054; purified 12hLO, xylenol orange hydroperoxide absorbance; Potency, µM (top dose mostly 108 µM), inactives show at the highest dose activity change, negative = inhibition, usual class: inhibitors; 580,000 compounds, 1.1% hits
#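 Purified human 12hLO (150 nM final) in 25 mM Hepes, 0.01% Triton X-100, pH 7.0 was preincubated 15 min at room temperature with compound. Then 40 uM arachidonic acid was added, 30 min. Hydroperoxide was read by Fe-XO absorbance ratio 573/405 nm.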
# VDR inh – vitamin D3 receptor (human) inhibition | P11473 | VDR-SRC2-3 peptide fluorescence polarization, 2 h | Potency, µM, for the others: max response, negative = inhibition, most hits filed as inhibitors | 400,000 compounds, 0.93% hits
# Target sequence (P11473 whole entry, looked up): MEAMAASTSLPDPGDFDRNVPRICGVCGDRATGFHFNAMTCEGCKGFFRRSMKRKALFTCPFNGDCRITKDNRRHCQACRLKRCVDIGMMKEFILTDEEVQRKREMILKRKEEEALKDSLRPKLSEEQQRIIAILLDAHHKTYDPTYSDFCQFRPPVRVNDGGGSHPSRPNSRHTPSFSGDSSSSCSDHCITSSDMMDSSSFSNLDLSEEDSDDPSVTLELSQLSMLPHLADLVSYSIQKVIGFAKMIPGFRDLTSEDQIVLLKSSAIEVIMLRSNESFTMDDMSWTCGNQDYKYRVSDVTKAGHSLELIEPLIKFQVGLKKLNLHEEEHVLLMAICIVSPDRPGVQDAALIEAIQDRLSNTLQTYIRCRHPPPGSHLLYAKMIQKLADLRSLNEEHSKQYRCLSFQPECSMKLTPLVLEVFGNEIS
#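 Measured by FP: displacement of SRC2-3 coactivator peptide from VDR by library compounds, following a two-hour ambient incubation.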
# * = called active by the depositor; ? = inconclusive; / = no result shown; ! = not confirmed by another sample; [ ] = another dose, or the depositor's remark. Calls follow the shape of the dose curve; as a rule, active = well fitted curve in the direction sought with a large enough effect; inconclusive = small, poorly fitted or top-dose-only effect, or another doubt; inactive = no such curve, though single readings can be large; an effect the other way counts as inactive or inconclusive. Unless noted, % is scaled to controls: 0 for no effect and ±100 for the full control effect; potency is read from the fitted curve at half-maximal effect.
SMILES,Sfp inh,PLK1 PBD block,12-LOX inh,VDR inh
O=C(CSc1nc2ccccc2nc1N1CCCC1)Nc1ccc(Cl)cc1,4.3%,-10.3%,-6.0%,?
CCOc1ccc(NC(=O)CN(C)C(=O)C2CCN(C(=O)Nc3ccccc3)CC2)cc1OCC,/,-13.8%,4.3%,5.2%
Cc1cc(C)nc(NS(=O)(=O)c2ccc(NC(=O)Cc3ccccc3)cc2)n1,-0.1%,?,-4.1%,-10.8%
COc1ccc(NC(=O)c2cnc3c(c2)N(C(=O)Cc2ccc(O)cc2)CCC3)cn1,/,/,8.5%[176 µM],/
O=C(NC1CCCc2ccccc21)c1cc(S(=O)(=O)N2CCOCC2)ccc1F (centres undefined),-5.8%,-6.2%,-3.0%,-10.7%
Cc1ccccc1NC(=O)CCc1ccnc(N2CCCC2)c1,/,/,-10.9%,/
COc1cc(NS(=O)(=O)c2ccc(NC(=S)NC(=O)c3ccc(F)cc3)cc2)nc(OC)n1,3.4%,-21.0%,17.8µM*,-10.4%
O=C(NCc1cccc(C(F)(F)F)c1)c1ccc2nc([C@@H]3O[C@H](CO)[C@@H](O)[C@H]3O)[nH]c2c1,/,-11.8%,2.2%,/
CCCC(=O)OCCNc1cc(SCc2ccco2)c2nonc2c1[N+](=O)[O-],11.2µM*,?,?,?
CCOC(=O)Cc1csc(-n2sc3ccccc3c2=O)n1,6.31µM*,2.99µM*,?,15.8µM*
CN1CCN(c2ncc3nc(-c4cc(F)cc(F)c4)c(=O)n(CCC#N)c3n2)CC1,-28.7%,/,?,22.4µM*
O=C(c1ccccc1F)N1CCN(c2cc(-c3cccs3)[nH]n2)CC1,/,/,-0.4%,/
C/C=C\C=C/C(=O)Nc1cccc(C2=NOC3(C2)C[C@@H](C(N)=O)N(C(=O)/C=C/C=C\C)C3)c1 (some centres undefined),3.55µM*,?,/,?
O=C(NCc1ccco1)c1cc2c(s1)CSC2,-78.0%,13.4µM*,/,?
O=[N+]([O-])c1ccc(NS(=O)(=O)c2cccs2)cc1,/,/,6.8%,/
CCCCN=C1NN=C(c2ccc3c(c2)OCCO3)CS1,39.8µM*,-8.0%,?,-1.0%
Cc1ccc(-c2cc(C(=O)NCCCn3ccnc3)c3ccccc3n2)cc1,/,/,-3.6%,/
O=C(CSc1nnc(C2CC2)n1Cc1ccco1)NCC(F)(F)F,-22.7%,5.3%,-4.4%,-17.1%
CCOC(=O)C(=Cc1ccncc1)C(=O)OCC,/,/,0.0%,/
COc1ccc(-n2cnc(=S)[nH]c2=S)cc1,/,?,22.4µM*,28.2µM*
Nc1c(C(=O)N2CCOCC2)sc(=S)n1-c1ccccc1,-86.7%,10.6µM*,?,50.1µM*
COC(=O)CSc1nc2ccccc2nc1SCC(=O)OC,50.1µM*,-9.1%,-22.6%,-3.1%
CC1=NN(c2ccccc2)C(=O)/C1=C/c1cccs1,-19.7%,16.8µM*,-20.9%,79.4µM*
CC(NCCS(=O)(=O)c1ccc(Cl)cc1)c1cccc(Cl)c1 (centres undefined),16.5%,3.5%,-7.2%,-12.0%
Cc1ccc(NC(=O)C2CCCC2)cc1Cl,/,-7.0%,250.0%,-19.2%
SMILES,Sfp inh,PLK1 PBD block,12-LOX inh,VDR inh
Oc1c(C(c2ccccc2)N2CCN(c3ccccc3)CC2)sc2nc(-c3ccco3)nn12 (centres undefined),/,/,-12.8%,4.1%
CC(C)CNC(=O)COC(=O)c1ccc2c(c1)C(=O)N(Cc1ccco1)C2=O,28.1%,-18.6%,-2.0%,24.7%
O=[N+]([O-])C1=CC=C2C(=NC3(CCCCC3)N2O)C1=NCCO,39.8µM*,-10.1%,?,-9.5%
O=C(O)COc1ccc(-c2nccc(-c3ccccn3)n2)cc1,?,18.9µM*,?,-29.4%
CCOC(=O)CSc1nc(-c2ccccc2)ns1,15.8µM*,3.36µM*,?,?
CNS(=O)(=O)c1ccc2nc(NC(=O)c3ccc(N4C(=O)CCC4=O)cc3)sc2c1,14.1µM*,7.52µM*,-19.3%,?
OCCN(Cc1ccccc1)Cc1ccccc1Cl,28.2µM*,-0.9%,?,-13.8%
CNC(=O)c1c(NC(=O)c2ccco2)sc2c1CCCC2,-8.5%,-2.5%,-2.6%,-3.9%
COc1ccc(S(=O)(=O)NCCSC(C)(C)C)c(Cl)c1Cl,-1.8%,-0.1%,-21.4%,1.2%
Cc1ccc(CN2CCC(CNS(=O)(=O)c3ccc(-c4ccc(=O)[nH]n4)s3)CC2)cc1,4.9%,29.9µM*,-6.1%,?
Cc1ccc2nc(-c3ccc(NC(=O)COc4c(C)ccc(C)c4C)cc3)sc2c1,/,/,-6.1%,-1.7%
CCOC(=O)c1cccnc1SC(CC)C(=O)N1CCOCC1 (centres undefined),11.3%,-14.5%,-2.1%,12.0%
Cc1ccc(NC(=S)NC(=O)C2CCCC2)c(Br)c1,/,-16.0%,35.5µM*,-9.3%
C=CCOC(=O)c1[nH]c2c(c1C)C(=O)CC(c1ccco1)C2 (centres undefined),?,?,/,79.4µM*
c1ccc2c(c1)c1c3n2CCNC3CCC1 (centres undefined),79.4µM*,1.2%,51.3%,16.3%
CC1(C)CC(=O)C(=Cc2cn(-c3ccccc3)nc2-c2ccc(Cl)cc2)C(=O)C1,89.1µM*,1.19µM*,?,?
CN(C)c1ccc(/C=C(/C(=O)c2ccc(Cl)cc2Cl)n2cncn2)cc1,-21.4%,46.8%,-10.0%,1.0%
COc1ccccc1Cc1c(C(C)(C)C)nc2c3ccccc3ccn12,/,-13.3%,28.2µM*,/
CCN1CCc2nc3sc(C(=O)Nc4cccc(Cl)c4C)c(N)c3cc2C1,/,/,-26.4%,-4.9%
CC(C)C(C(=O)NC1CCCC1)N(CC1CCCO1)C(=O)CNS(=O)(=O)c1ccccc1 (centres undefined),13.5%,-9.9%,-3.7%,1.6%
O=C(CSc1ncnc2sc3c(c12)CCCC3)c1ccco1,?,-14.3%,0.0%,-7.8%
Cc1cc(C)nc(N(C#N)CN2C(=O)c3ccccc3C2=O)n1,89.1µM*,-15.9%,11.2%,18.1%
CCc1nc(C)c(C#N)c2cc(OC)c(OC)cc12,-3.7%,-3.8%,-23.0%,-15.0%
CC1=CCC2C(=O)N(c3ccc(C)cc3)C(=O)C2C1 (centres undefined),11.5%,-4.4%,3.3%,15.4%
O=c1c2ccccc2nc2c3ccccc3c(NCCN3CCOCC3)nn12,-10.4%,/,-17.7%,/
SMILES,Sfp inh,PLK1 PBD block,12-LOX inh,VDR inh
Cc1ccc(C(=O)NCCN2C3=NC[C@H](Cc4ccc(O)cc4)N3C[C@H]2Cc2ccc(O)cc2)cc1Br,-24.6%,2.9%,?,-13.2%
COCOc1ccc(OC)cc1C(=O)/C=C/c1ccc(OC)c(Br)c1,-3.5%,/,/,39.8µM*
COc1ccccc1-n1c(CNC(=O)c2ccco2)nnc1SCC(=O)Nc1cc(C)ccc1C,6.9%,2.99µM*,0.0%,-27.0%
CC(=O)c1sc(N/N=C\c2c(O)ccc3ccccc23)nc1C,/,23.9%,39.8µM*,13.7%
COc1ccc(-n2c(C)c(C(C)=O)c3cc(OC(=O)COc4ccccc4)ccc32)cc1,/,/,-19.7%,-10.2%
CCCc1noc(-c2ccn3c(CNC(=O)c4ccc(C)c(F)c4)nnc3c2)n1,/,/,50.1µM*,/
Cc1cc(C)c2nc(SCC(=O)Nc3ccccc3N3CCOCC3)c(C#N)cc2c1,/,29.9µM*,-7.0%,-8.0%
COc1ccc(-n2nnnc2SCC(=O)c2ccc(O)c(O)c2)cc1,-9.6%,-0.4%,4.47µM*,18.2%

# Bioassay records as filed in PubChem BioAssay.
